Compound activity (PubChem BioAssay)
A selection: hits, their analogues and other compounds. The true share with any hit is near 2.3%.
GLD-1 TGE inh = GLD-1/TGE RNA complex disruptors, primary screen, biochemical, fluorescence polarization. Female germline-specific tumor suppressor gld-1 (Caenorhabditis elegans), Q17339. purified GLD-1 + fluorescein TGE RNA. inhibition, % at 5.96 µM. 0.44% of 320,000 active. AID 2280, 2010;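 active means percent inhibition above a per-plate cutoff, the plate mean of test compounds plus 3 SD, cut at about 30% in these data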;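 further: 0% = DMSO wells with GLD-1 and probe and 100% = wells lacking GLD-1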
Bcl-xL primary = inhibitors of human Bcl-xL, primary screen, biochemical, fluorescence polarization, HTS; GST-Bcl-xL / FITC-Bim BH3 peptide fluorescence polarization; Bcl-2-like protein 1 (Homo sapiens), Q07817; 0.7% of 320,000 active; inhibition, % at 10.9 µM;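 active means inhibition above the mean of all tested compounds plus 3 SD, cutoff set per campaign, cut at about 30% in these data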;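 further: 0% = DMSO wells and 100% = unlabeled Bim-BH3 peptide competitor; inhibitors lower millipolarization by displacing the labeled peptide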
Target sequence (Q07817 whole entry, looked up): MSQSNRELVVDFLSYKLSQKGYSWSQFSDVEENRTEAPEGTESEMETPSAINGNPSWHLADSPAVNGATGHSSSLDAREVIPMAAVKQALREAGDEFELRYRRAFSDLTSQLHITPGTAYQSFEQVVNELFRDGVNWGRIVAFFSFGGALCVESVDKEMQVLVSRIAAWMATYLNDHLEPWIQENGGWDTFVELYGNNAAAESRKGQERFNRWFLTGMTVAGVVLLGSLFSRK
MCL1-BIM inh = inhibitors of MCL1 binding to BIM-BH3, primary screen, biochemical, fluorescence polarization; Induced myeloid leukemia cell differentiation protein Mcl-1 (Homo sapiens), Q07820; GST-MCL1 / FITC-Bim-BH3 fluorescence polarization; inhibition, % at 10.9 µM; 0.68% of 320,000 active;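 active means inhibition above the mean inhibition of all tested compounds plus 3 SD, set per campaign, cut at about 40% in these data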;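 further: 0% = DMSO wells and 100% = unlabeled Bim-BH3 peptide control; higher means more loss of mP so more displacement of Bim peptide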
Target sequence (Q07820 whole entry, looked up): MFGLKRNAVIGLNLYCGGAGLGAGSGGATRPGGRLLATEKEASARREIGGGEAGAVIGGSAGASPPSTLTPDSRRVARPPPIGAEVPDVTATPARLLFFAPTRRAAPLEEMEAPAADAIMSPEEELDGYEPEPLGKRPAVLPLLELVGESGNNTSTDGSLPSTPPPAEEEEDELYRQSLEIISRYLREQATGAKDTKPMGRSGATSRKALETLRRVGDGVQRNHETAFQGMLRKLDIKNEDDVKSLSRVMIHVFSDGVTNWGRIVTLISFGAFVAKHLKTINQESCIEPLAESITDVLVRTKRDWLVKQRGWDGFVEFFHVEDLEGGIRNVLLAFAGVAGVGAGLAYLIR
Bim-Mcl-1 = inhibitors of Bim peptide binding to Mcl-1, primary screen, biochemical, bead-based flow cytometry, multiplex. Induced myeloid leukemia cell differentiation protein Mcl-1 (Homo sapiens), Q07820. Bim peptide-Mcl-1 binding. inhibition, % at 10 µM. 0.1% of 190,000 active. AID 1009, 2008; in the data active means inhibition above about 40%;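 further: 0% = no compound tracer wells and 100% = peptide blocker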
Mcl1 Bid PPI = Mcl-1/Bid binding inhibitors, primary screen, biochemical, TR-FRET, 1536-well; Induced myeloid leukemia cell differentiation protein Mcl-1 (Homo sapiens), Q07820; TR-FRET Mcl-1/Bid-Dy647 peptide binding; inhibition, % at 21.7 µM; 0.97% of 220,000 active; AID 1021, 2008;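 active means compounds that cut the binding signal by more than half at the single screening dose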;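 further: His-tagged Mcl-1 with europium anti-His antibody binding Bid BH3 peptide; 0% = Mcl-1 plus peptide wells and 100% = peptide-only wells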
Mcl1-Noxa inh = Mcl-1/Noxa binding inhibitors, primary screen, biochemical, TR-FRET, 1536-well; TR-FRET Mcl-1/Noxa peptide binding, 2 h; 1.5% of 220,000 active; Induced myeloid leukemia cell differentiation protein Mcl-1 (Homo sapiens), Q07820; inhibition, % at 21.7 µM;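 active means compounds that cut the protein-peptide binding signal by more than 50% relative to plate controls in a single-dose test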;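 further: His-tagged Mcl-1 with rhodamine Noxa BH3 peptide and terbium anti-His antibody; 0% = Mcl-1 plus Noxa peptide wells and 100% = peptide-only wells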
An asterisk follows results filed as active.

`COCCN(C(=O)c1cc2c(s1)CCCCC2)c1c(N)n(Cc2ccccc2)c(=O)[nH]c1=O` gave GLD-1 TGE inh -1, Bcl-xL primary 3 and MCL1-BIM inh 3.
Screening CC(OC(=O)c1cccc(N2C(=O)c3ccccc3C2=O)c1)C(=O)Nc1ccc(N(C)C)cc1 (centres undefined) returned GLD-1 TGE inh 3, Bcl-xL primary -1, MCL1-BIM inh 12, Bim-Mcl-1 -4, Mcl1 Bid PPI 40 and Mcl1-Noxa inh 76*.
`Cc1nc(NC(=O)c2ccco2)sc1-c1csc(Nc2ccc(Cl)cc2Cl)n1` gave GLD-1 TGE inh -8, Bcl-xL primary 2, MCL1-BIM inh 1, Bim-Mcl-1 10, Mcl1 Bid PPI 87* and Mcl1-Noxa inh 100*.
CN(C)c1ccc(Nc2nc(N)c([N+](=O)[O-])c(N3CCOCC3)n2)cc1 was read as GLD-1 TGE inh -1, Bcl-xL primary 10, MCL1-BIM inh 22, Bim-Mcl-1 1, Mcl1 Bid PPI -12 and Mcl1-Noxa inh 83*.
For COC(=O)c1ccccc1NC(=O)C1CCN(c2ncnc3c2nc2n3CCCCC2)CC1 the results were GLD-1 TGE inh 1, Bcl-xL primary 1 and MCL1-BIM inh 2.
For COc1ccc(C(=O)Nc2cccc3c2CCCC3)c(OC)c1 the results were GLD-1 TGE inh 1, Bcl-xL primary 2 and MCL1-BIM inh 6.
`O=C(NCc1cccs1)Nc1cccs1` gave GLD-1 TGE inh 5, Bcl-xL primary 3, MCL1-BIM inh 12, Bim-Mcl-1 0, Mcl1 Bid PPI -31 and Mcl1-Noxa inh 0.
`COc1cc(/C=C(\C#N)c2nc3ccc(C)cc3[nH]2)c([N+](=O)[O-])cc1OC` gave GLD-1 TGE inh -10, Bcl-xL primary -14, MCL1-BIM inh -24, Bim-Mcl-1 -5, Mcl1 Bid PPI -6 and Mcl1-Noxa inh 18.
Screening COc1cc(/C=C2\SC(=O)NC2=O)ccc1Oc1ccc([N+](=O)[O-])cn1 returned GLD-1 TGE inh 2, Bcl-xL primary 7, MCL1-BIM inh 4, Mcl1 Bid PPI -10 and Mcl1-Noxa inh -4.
`O=S(=O)(c1cccc(-n2cnnn2)c1)N1CCOCC1` gave GLD-1 TGE inh 0, Bcl-xL primary -2, MCL1-BIM inh 3, Bim-Mcl-1 1, Mcl1 Bid PPI -10 and Mcl1-Noxa inh -9.
Screening Cc1cc(N)n(-c2ccc3ccccc3c2)n1 returned GLD-1 TGE inh 2, Bcl-xL primary 6, MCL1-BIM inh 7, Bim-Mcl-1 0, Mcl1 Bid PPI 96* and Mcl1-Noxa inh -9.
`Cn1nc(C(=O)NNC(=O)CCc2ccccc2Cl)c2ccccc2c1=O` gave GLD-1 TGE inh -2, Bcl-xL primary 4 and MCL1-BIM inh 6.
Screening N=C1/C(=C\c2ccc(-c3cccc(Cl)c3)o2)C(=O)N=C2SC=C(c3ccccc3)N12 returned GLD-1 TGE inh -14, Bcl-xL primary -9, MCL1-BIM inh -56, Bim-Mcl-1 -2, Mcl1 Bid PPI -24 and Mcl1-Noxa inh 51*.
Cn1c2ccccc2c2cc(C(=O)NNC(=O)CCl)sc21 was read as GLD-1 TGE inh 4, Bcl-xL primary 4, MCL1-BIM inh 1, Bim-Mcl-1 0, Mcl1 Bid PPI -38 and Mcl1-Noxa inh 60*.
Screening NC(=O)c1ccsc1NC(=O)CSc1nnc(Nc2ccccc2)s1 returned GLD-1 TGE inh 0, Bcl-xL primary 5, MCL1-BIM inh 8, Bim-Mcl-1 0, Mcl1 Bid PPI -37 and Mcl1-Noxa inh 69*.
Screening CCCc1ccc(/C=C2\C(=O)c3ccccc3C(O)=C2C(=O)OCC)cc1 returned GLD-1 TGE inh 18, Bcl-xL primary 15, MCL1-BIM inh 28, Bim-Mcl-1 -5, Mcl1 Bid PPI 40 and Mcl1-Noxa inh 88*.
Screening COc1ccc(C(=O)NCC(=O)N2CCCCC2)cc1OC returned GLD-1 TGE inh 0, Bcl-xL primary 4, MCL1-BIM inh 2, Bim-Mcl-1 1, Mcl1 Bid PPI -25 and Mcl1-Noxa inh 1.
`CNc1sc(C(=O)c2ccc(F)cc2)c(N)c1-c1nc2ccccc2s1` gave GLD-1 TGE inh 9, Bcl-xL primary 24, MCL1-BIM inh 25, Bim-Mcl-1 -1, Mcl1 Bid PPI -51 and Mcl1-Noxa inh 92*.
Screening Cc1onc(-c2ccccc2Cl)c1C(=O)NCc1ccc(F)cc1 returned GLD-1 TGE inh 8, Bcl-xL primary 8 and MCL1-BIM inh 4.
`Cc1nc(NC(=O)c2ccccc2)sc1-c1csc(Nc2ccc(Cl)cc2)n1` gave GLD-1 TGE inh 0, Bcl-xL primary 0, MCL1-BIM inh -1, Bim-Mcl-1 -2, Mcl1 Bid PPI -11 and Mcl1-Noxa inh -16.
Screening Clc1ccc(SCCn2ccnc2)cc1 returned GLD-1 TGE inh -2, Bcl-xL primary 5, MCL1-BIM inh 3, Bim-Mcl-1 0, Mcl1 Bid PPI 67* and Mcl1-Noxa inh 6.
Screening COC(=O)c1ccccc1Nc1cc(C)nc2nc(C)nn12 returned GLD-1 TGE inh 7, Bcl-xL primary 3, MCL1-BIM inh 4, Bim-Mcl-1 -4, Mcl1 Bid PPI 1 and Mcl1-Noxa inh 2.
Cc1ccn(CCNC(=O)C2CCC(=O)N(CCc3ccc(Cl)cc3)C2)n1 (centres undefined) was read as GLD-1 TGE inh 2, Bcl-xL primary 3 and MCL1-BIM inh 7.
For Cc1ccc(S(=O)(=O)N2CCCN(C)c3nc4ccccc4nc32)cc1 the results were GLD-1 TGE inh 18, Bcl-xL primary 38* and MCL1-BIM inh 32.
Cc1cc(C)cc(NC2=CC(=O)CC(c3ccco3)C2)c1 (centres undefined) was read as GLD-1 TGE inh 10, Bcl-xL primary 1, MCL1-BIM inh 0, Bim-Mcl-1 -4, Mcl1 Bid PPI -31 and Mcl1-Noxa inh -1.
`OCCNc1nc(Nc2ccccc2)nc(Nc2ccccc2)n1` gave GLD-1 TGE inh 7, Bcl-xL primary 2, MCL1-BIM inh -2, Bim-Mcl-1 -1, Mcl1 Bid PPI -1 and Mcl1-Noxa inh 92*.
For NS(=O)(=O)c1ccc(NC(=O)C2Cc3ccccc3CN2C(=O)c2ccco2)cc1 (centres undefined) the results were GLD-1 TGE inh -1, Bcl-xL primary 38* and MCL1-BIM inh 15.
`NC(N)=NS(=O)(=O)c1ccc(NC(=S)NC(=O)c2sc3ccccc3c2Cl)cc1` gave GLD-1 TGE inh 1, Bcl-xL primary 4, MCL1-BIM inh 6, Bim-Mcl-1 -1, Mcl1 Bid PPI 82* and Mcl1-Noxa inh -148.
